Data from PubChem BioAssay.
“And” between values parts separate entries of the source, which are not always exact repeats. Equal entries are not always repeated. The source made the active and inactive calls. Unless noted, no stated cut-off is given here; in the data, active means inhibition above about 80%; inactive means the rest.

Tests used:
[1] = liver-stage malaria parasite growth inhibition, primary screen, cell-based, HepG2, luciferase luminescence, HepG2 viability (AID 624349; in the data active means parasite load remaining mostly below about 12%, no sharp cut-off; inactive means mostly above about 10%;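 further: 100% = mean of DMSO negative control wells on the same plate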); conditions: P. berghei liver stage in HepG2, luciferase luminescence, concentration not given here; parasite load remaining: stronger effect = lower value; viability: measured here: HepG2 viability without parasites
[2] = test system: Aerobactin synthetase IucA (Klebsiella pneumoniae); experiment: IucA aerobactin synthetase inhibitors, biochemical, Tocris library, absorbance (AID 1345561; call rule not given here;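 further: 100% = enzyme without compound and 0% = no enzyme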); conditions: purified IucA enzyme assay, absorbance (OD) read-out; stronger effect = lower value;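 tested at 8 µM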
[3] = sensitizers of A549 cells to miR-34 induction, primary screen, imaging, A549 dox-inducible miR-34, nuclei and caspase counts (AID 1347080;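 active means compounds whose cell count with miR-34 switched on is under 0.7 times the count with it off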); conditions: A549 miR-34 inducible, Hoechst nuclei count, 48 h
[4] = survival rescue of mitochondrial mutant cells in low glucose, primary screen, MELAS cybrids, Rieske KO mouse fibroblasts, CellTiter-Glo (AID 1508586;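 active means mean z-score across replicates of 1.96 or higher in either the MELAS or the Rieske mutant cell line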;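 further: z relative to plate mean and SD of compound and empty wells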)
[5] = viability rescue of complex I mutant cybrids, primary screen, cell-based, galactose medium, ATP luminescence (AID 1645843;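 active means z-score of at least 1.8 in each of two replicates, scored against plate mean and spread of sample wells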;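 further: positive z means more ATP and so rescue of galactose-driven cybrid death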); conditions: complex I mutant cybrid cells, 72 h, stronger effect = higher value
[6] = LFS_MB_P medulloblastoma growth inhibition, cell-based, chromothripsis tumors, cisplatin or BGB combos (AID 1671449); conditions: LFS_MB_P medulloblastoma cells;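 further: cells exposed for 96 hours; 0% = vehicle DMSO and 100% = killing by high DMSO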
[7] = HDN33 neuroblastoma growth inhibition, cell-based, chromothripsis tumors, cisplatin or BGB combos (AID 1671450); conditions: HDN33 neuroblastoma cells, stronger effect = higher value;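 further: cells exposed to compound for four days; 0% = vehicle DMSO and 100% = cell killing by high DMSO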
[8] = ICB984 medulloblastoma cell growth inhibition, synergistic combos for chromothripsis tumors, cisplatin or BGB combos (AID 1671451; call rule not given here;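 further: cells exposed for 96 hours before readout; 0% = vehicle DMSO and 100% = killing by high DMSO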); conditions: ICB984 medulloblastoma cells, drug combinations, stronger effect = higher value
[9] = LFS_MB_1R medulloblastoma cell growth inhibition, synergistic combos for chromothripsis tumors, cisplatin or BGB combos (AID 1671452); conditions: LFS_MB_1R medulloblastoma cells, stronger effect = higher value;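 further: cells exposed for 96 hours before readout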
[10] = HTB85 osteosarcoma cell growth inhibition, synergistic combos for chromothripsis tumors, BGB or cisplatin IC20 combos (AID 1671453); conditions: HTB85 osteosarcoma cells, drug combinations, stronger effect = higher value;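 further: cells exposed for 96 hours before readout; 0% = vehicle DMSO and 100% = high DMSO killing control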
[11] = CRL2098 osteosarcoma cell growth inhibition, synergistic combos for chromothripsis tumors, BGB or cisplatin IC20 combos (AID 1671454); conditions: CRL2098 osteosarcoma cells, drug combinations, stronger effect = higher value;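 further: cells exposed for 96 h before readout; 0% = vehicle DMSO and 100% = killing by high DMSO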
[12] = HD-MB03 medulloblastoma cell growth inhibition, synergistic combos for chromothripsis tumors, BGB or cisplatin IC20 combos (AID 1671455; in the data active means inhibition above about 83%;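 further: 0% = vehicle DMSO and 100% = high DMSO as cytotoxic control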); conditions: HD-MB03 medulloblastoma cells, stronger effect = higher value
[13] = UWB1.289 ovarian carcinoma cell growth inhibition, synergistic combos for chromothripsis tumors, BGB or cisplatin combos (AID 1671456); conditions: UWB1.289 ovarian carcinoma cells, stronger effect = higher value;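 further: cells exposed to compound for four days; 0% = vehicle DMSO and 100% = killing by high DMSO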
[14] = LFS_MB_2R medulloblastoma cell growth inhibition, synergistic combos for chromothripsis tumors, cisplatin combos (AID 1671457); conditions: LFS_MB_2R medulloblastoma cells, stronger effect = higher value;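 further: cells exposed to compound for four days before readout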
[15] = MDA-MB-436 breast carcinoma cell growth inhibition, synergistic combos for chromothripsis tumors, BGB or cisplatin combos (AID 1671458; call rule not given here;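 further: cells exposed for 96 hours; 0% = vehicle DMSO and 100% = killing by high DMSO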); conditions: MDA-MB-436 breast carcinoma growth inhibition, drug combinations, stronger effect = higher value
[16] = UWB1.289_BRCA1 ovarian cancer growth, cell-based, BGB or cisplatin combinations (AID 1671459); conditions: UWB1.289 BRCA1 ovarian carcinoma, drug combinations, stronger effect = higher value
[17] = human astrocyte viability loss, single and combined drugs, cytotoxicity control for chromothriptic childhood tumor combination screen, cell-based, BGB or cisplatin IC20 combos (AID 1671460); conditions: Human astrocytes, drug combinations, stronger effect = higher value;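 further: cells exposed to compounds for 96 hours before viability readout; 0% = vehicle and 100% = killing control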
[18] = growth inhibition of BT084 medulloblastoma cells, cell-based, ICGC_MB145, cisplatin and BGB IC40 combos (AID 1671461); conditions: drug combinations, stronger effect = higher value;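 further: cells exposed to drugs for 96 hours; 0% = vehicle DMSO and 100% = high DMSO full killing control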
[19] = growth inhibition of RCMB18 medulloblastoma cells, cell-based, cisplatin and BGB IC40 combos (AID 1671462); conditions: stronger effect = higher value;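 further: cells exposed to compound for four days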
[20] = growth inhibition of CRL1545 osteosarcoma cells, cell-based, cisplatin and BGB IC20 combos (AID 1671464); conditions: stronger effect = higher value;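 further: cells exposed to compound for 96 hours before readout; 0% = vehicle DMSO and 100% = high DMSO killing control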
[21] = measured here: combination with BGB IC40, at 0.05 µM
[22] = measured here: with BGB IC20 combination, at 0.5 µM
[23] = measured here: with cisplatin IC20 combination, at 0.5 µM
[24] = measured here: combination with cisplatin, at 0.5 µM
[25] = measured here: combination with cisplatin, at 5 µM

O=C(NC(NC(=S)Nc1ccc(F)c([N+](=O)[O-])c1)C(Cl)(Cl)Cl)C(c1ccccc1)c1ccccc1 (stereo not drawn)
parasite load remaining [1]: 37.9% (inactive) | viability [1]: 150% | remaining activity [2]: 80.1% (inactive) | fold change ([3]; stronger effect = lower value, cell number ratio, induced over uninduced): 0.886 (inactive) and 0.916 (inactive) | fold change ([3]; measured here: relative caspase fold change +Dox/-Dox): 0.378 and 1.21 | cell count ([3]; measured here: total cells with miR-34 induction, stronger effect = lower value): 1760 and 1260 | cell count ([3]; measured here: total cells without miR-34 induction): 1990 and 1380 | z-score ([4]; MELAS cybrid survival, CellTiter-Glo 48 h, stronger effect = higher value): -0.482 (inactive) | z-score ([4]; Rieske KO mouse fibroblast survival, CellTiter-Glo 72 h): -0.549 | z-score [5]: -0.7 (inactive) | inhibition ([6]; at 0.5 µM, stronger effect = higher value): -14.4% (inactive) and -15.8% (inactive) | inhibition ([6]; measured here: combination with BGB IC20, at 0.005 µM): -15.1% and -22% | inhibition ([6]; measured here: combination with BGB IC40, at 0.005 µM): -12.9% and -23.4% | inhibition [6, 21]: -2.89% and -34.1% | inhibition ([6]; measured here: combination with cisplatin, at 0.5 µM, stronger effect = higher value): -21.5% and -41.9% | inhibition ([6]; measured here: combination with cisplatin, at 5 µM, stronger effect = higher value): -21.2% and -42.7% | inhibition ([7]; BGB combo, at 5 µM): -9.61% and -16% | inhibition ([7]; at 0.5 µM): -0.93% (inactive) and -12% (inactive) | inhibition ([7]; cisplatin combo, at 5 µM): -12.1% and -4.83% | inhibition [7, 22]: -8.76% and -21.5% | inhibition [7, 23]: 2.56% and -5.96% | inhibition ([7]; single agent, at 5 µM): 4.16% and -9.08% | inhibition ([8]; BGB IC20 combo, at 0.005 µM): 7.62% and 15.2% | inhibition ([8]; BGB IC40 combo, at 0.005 µM): -20.7% and 11.9% | inhibition ([8]; BGB IC40 combo, at 0.05 µM): 35.5% and -11.2% | inhibition ([8]; at 0.5 µM): -22.3% (inactive) and -17.8% (inactive) | inhibition ([8]; cisplatin combo, at 0.05 µM): 33.7% and -15.2% | inhibition ([8]; cisplatin combo, at 0.5 µM): -13.4% and -3.51% | inhibition ([8]; cisplatin combo, at 5 µM): -12.5% and -33.8% | inhibition ([8]; measured here: 5 uM single agent, at 5 µM): -8.95% and -2.73% | inhibition ([9]; at 0.5 µM): 4.09% (inactive) and -12.4% (inactive) | inhibition [9, 21]: -23.4% and -14.6% | inhibition [9, 24]: -13.7% and -10.4% | inhibition [9, 25]: 30.6% and -30.6% | inhibition ([10]; at 0.5 µM): 8.95% (inactive) and 0.41% (inactive) | inhibition ([10]; measured here: with BGB IC20, at 0.5 µM): 16.1% and 0.127% | inhibition ([10]; measured here: with BGB IC20, at 5 µM): 2.8% and -10.9% | inhibition ([10]; measured here: with cisplatin IC20, at 0.5 µM): 1.41% and -9.26% | inhibition ([10]; measured here: with cisplatin IC20, at 5 µM): 2.01% and -34.1% | inhibition ([10]; single agent, at 5 µM): -3.27% and 7.66% | inhibition ([11]; at 0.5 µM): -40.5% (inactive) and -32.4% (inactive) | inhibition ([11]; measured here: combination with BGB at IC20, at 0.5 µM): -40.4% and -25.9% | inhibition ([11]; measured here: combination with cisplatin at IC20, at 0.5 µM): -32.4% and -44.5% | inhibition ([12]; at 0.5 µM): -6.28% (inactive) and -0.79% (inactive) | inhibition ([12]; measured here: combo with BGB at IC20, at 0.5 µM): -4.65% and -5.29% | inhibition ([12]; measured here: combo with cisplatin at IC20, at 0.5 µM): -1.73% and -0.093% | inhibition ([13]; at 0.5 µM): 1.14% (inactive) and 7.56% (inactive) | inhibition ([13]; measured here: inhibition with BGB combination, at 0.05 µM): -13.3% and -2.68% | inhibition ([13]; measured here: inhibition with cisplatin combination, at 0.05 µM): -5.95% and 6.61% | inhibition ([14]; at 0.5 µM): -3.23% (inactive) and -7.87% (inactive) | inhibition [14, 24]: -13.3% and -8.76% | inhibition [14, 25]: -66.9% and -2.51% | inhibition ([15]; at 0.5 µM): -16.1% (inactive) and -3% (inactive) | inhibition ([15]; measured here: BGB combination, at 0.5 µM): -8.94% and -6.88% | inhibition ([15]; measured here: BGB combination, at 5 µM): -14.6% and -14.8% | inhibition ([15]; measured here: cisplatin combination, at 0.5 µM): -23.9% and -0.178% | inhibition ([15]; measured here: cisplatin combination, at 5 µM): -32.1% and -10.9% | inhibition ([16]; BGB combination, concentration series, at 5 µM): 0.384% and 38.2% | inhibition ([16]; at 0.5 µM): 2.79% (inactive) and 5.22% (inactive) | inhibition ([16]; cisplatin combination, concentration series, at 5 µM): 64.5% and 45% | inhibition ([17]; at 0.5 µM): 6.11% (inactive) and 4.43% (inactive) | inhibition ([17]; measured here: combo with BGB IC20, at 0.5 µM): 7.77% and 5.34% | inhibition ([17]; measured here: combo with cisplatin IC20, at 0.5 µM): 14.5% and -0.76% | inhibition ([18]; at 0.5 µM): -8.03% (inactive) and 6.1% (inactive) | inhibition ([18]; cisplatin combination, at 0.5 µM): 5.04% and -12.2% | inhibition ([18]; cisplatin combination, at 5 µM): 12.2% and 15.1% | inhibition ([18]; measured here: BGB IC40 combination 0.05 uM, at 0.05 µM): 8.16% and -30.4% | inhibition ([18]; single agent, at 5 µM): 13.4% and 28.8% | inhibition ([19]; at 0.5 µM): -8.16% (inactive) and -14.2% (inactive) | inhibition ([19]; cisplatin combo, at 5 µM): -16.1% and 2.1% | inhibition ([19]; measured here: BGB IC40 combination, at 0.05 µM): -2.84% and -11.5% | inhibition [19, 24]: 8.34% and 10.3% | inhibition ([19]; single agent, at 5 µM): -30.9% and -16.7% | inhibition ([20]; at 0.5 µM): 6.4% (inactive) and -19.7% (inactive) | inhibition [20, 22]: 25.3% and -10.2% | inhibition [20, 23]: -5.35% and -26.5% | inhibition ([20]; single agent, at 0.05 µM): 5.52% and 12.5% | inhibition ([20]; single agent, at 5 µM): 4.21% and -26.5%
